# KCNQ2 pot – enhances the rat KCNQ2 potassium channel; O88943; CHO-K1 KCNQ2, FluxOR thallium flux fluorescence; hits give high values; B-score at 10 µM; hit rate 0.54% among 310,000; AID 2239;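 active = fluorescence ratio B-score at least 3 SD of library B-scores, with initial fluorescence B-score within 3 of them, cut at about 5.3 in these data; same plate scores as AID 2156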;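 note: B-score of peak minus minimum over baseline fluorescence ratio after K+ and Tl+ stimulus; positive B-score means potentiation of KCNQ2 with more thallium influx and brighter signal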
# Target sequence (O88943 whole entry, looked up): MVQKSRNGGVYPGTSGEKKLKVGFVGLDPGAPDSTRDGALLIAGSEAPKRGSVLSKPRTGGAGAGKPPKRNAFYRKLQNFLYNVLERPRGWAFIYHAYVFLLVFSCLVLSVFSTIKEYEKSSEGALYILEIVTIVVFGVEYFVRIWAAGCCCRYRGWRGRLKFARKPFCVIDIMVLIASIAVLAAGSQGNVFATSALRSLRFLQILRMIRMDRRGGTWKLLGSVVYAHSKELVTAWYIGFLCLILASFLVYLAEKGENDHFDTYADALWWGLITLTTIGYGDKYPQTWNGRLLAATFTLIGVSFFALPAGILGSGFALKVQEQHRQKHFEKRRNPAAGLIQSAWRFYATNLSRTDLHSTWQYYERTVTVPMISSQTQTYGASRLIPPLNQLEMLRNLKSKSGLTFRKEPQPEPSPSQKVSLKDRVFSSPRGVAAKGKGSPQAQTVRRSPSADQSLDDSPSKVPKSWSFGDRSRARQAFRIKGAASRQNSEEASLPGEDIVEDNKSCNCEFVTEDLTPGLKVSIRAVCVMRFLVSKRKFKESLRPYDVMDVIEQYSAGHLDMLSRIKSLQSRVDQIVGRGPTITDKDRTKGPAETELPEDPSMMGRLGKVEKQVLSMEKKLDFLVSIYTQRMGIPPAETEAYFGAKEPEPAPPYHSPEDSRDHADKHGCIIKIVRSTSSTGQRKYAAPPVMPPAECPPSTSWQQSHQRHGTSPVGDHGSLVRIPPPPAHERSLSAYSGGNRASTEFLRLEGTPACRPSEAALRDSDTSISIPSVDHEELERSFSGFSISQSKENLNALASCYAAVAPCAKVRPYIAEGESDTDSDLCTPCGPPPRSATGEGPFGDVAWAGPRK
# KCNQ2 inh – inhibitors of rat KCNQ2 potassium channel. hit rate 1.1% among 310,000. O88943. AID 2156. CHO-K1 KCNQ2, FluxOR thallium flux, 20 min; hits give low values. B-score at 10 µM;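 active = fluorescence ratio B-score at most minus 3 library SDs, with starting brightness B-score within 2 library SDs, cut at about -5.5 in these data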
# Kir21 confirm – confirmation of mouse Kir2.1 potassium channel inhibitors; shares compounds with KCNQ2 pot; Kir2.1-expressing cells, FluxOR thallium flux fluorescence; hits give low values; Tl flux remaining, % of negative control (hits give low values), % at 10 µM; hit rate 41% among 2,300; AID 2032;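 active = Primary-screen hit whose thallium flux fell at least 3 control SD below untreated wells in both duplicates, with normal baseline fluorescence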;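 note: 0% = blank wells without stimulus and 100% = stimulated no-compound controls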
# HEK293 Tl flux – counter-screen for Kir2.1 inhibitors: effect in parental HEK293 cells; shares compounds with KCNQ2 pot; FluxOR thallium flux fluorescence; 0% = unstimulated blank wells; FluxOR signal as % of negative control (100 = no effect), % at 10 µM; hit rate 19% among 2,300;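 active = dye signal at least 3 control SD above or below untreated wells in both duplicates, raw fluorescence within 3, either direction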;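 note: percent is based on the flux ratio of peak minus minimum fluorescence over baseline F0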
# CHO-K1 Tl ctr – parental CHO-K1 activity in KCNQ2 potentiator counter-screen | AID 2282 | hit rate 43% among 1,200 | parental CHO-K1 cells, FluxOR thallium flux fluorescence; zero = vehicle mean+3SD, 100% = vehicle-minus-blank window | activity increase over 3SD of controls, % at 10 µM | shares compounds with KCNQ2 pot;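 active = signal rise of at least 3 SD above the untreated control mean, in both duplicate wells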;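 note: counter screen of KCNQ2 potentiator hits so any rise reflects channel-independent effects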
# KCNQ1 pot spec – human KCNQ1 counter-target activity of KCNQ2 potentiators; shares compounds with KCNQ2 pot; CHO KCNQ1 stable, FluxOR thallium flux fluorescence; beyond 3SD, as % of vehicle-control signal; activation over 3SD threshold, % at 10 µM; hit rate 28% among 1,200;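 active = fluorescence ratio rise of at least 3 SD of vehicle wells above their mean, in both replicate wells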;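 note: 0% = vehicle mean plus 3 SD and 100% = vehicle minus unstimulated blank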
# KCNQ2 pot confirm – confirmation of rat KCNQ2 potassium channel potentiators; shares compounds with KCNQ2 pot; CHO-KCNQ2 cells, FluxOR thallium flux fluorescence; potentiation, less the hit threshold, % at 10 µM; hit rate 68% among 1,200; AID 2287;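 active = fluorescence ratio rising 3 SD or more over the vehicle control mean in both replicates, plus primary screen hit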;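 note: peak minus minimum thallium fluorescence divided by baseline after K/Tl stimulus; 0% = vehicle mean plus 3 SD and 100% = vehicle minus unstimulated blank difference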
# Kir21 spec – tests whether KCNQ2 potentiators also affect mouse Kir2.1; HEK293 Kir2.1, FluxOR thallium flux fluorescence; hit rate 2% among 1,200; shares compounds with KCNQ2 pot; activity over 3SD threshold, % at 10 µM;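 active = fluorescence ratio rise of at least 3 SD above the vehicle-control mean, seen in both replicates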;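 note: 0% = vehicle mean plus 3 SD and 100% = vehicle minus no-stimulus blank window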
# KCNQ2 W236L pot – KCNQ2 potentiators acting on retigabine-insensitive rat KCNQ2 W236L mutant | shares compounds with KCNQ2 pot | CHO KCNQ2-W236L, automated patch clamp current | current increase over 3SD of negative controls (%), hits give high values, % at 25 µM | hit rate 10% among 940;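 active = current increase at least 3 SD of the untreated controls above them in both duplicate recordings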
# An asterisk follows results filed as active; i = inactive; . = not tested or not shown. In the library only some 1.6% were active in any assay of this set; here they are far more common.
SMILES,KCNQ2 pot,KCNQ2 inh,Kir21 confirm,HEK293 Tl flux,others
C/C(=N\N1CCCCC1c1cccnc1)c1c(O)n(C2CCCCC2)c(=S)[nH]c1=O (configuration not stated),0.15,i,.,.,
CCOc1ccccc1CN1CCCC(C(=O)c2cc(F)ccc2F)C1 (configuration not stated),.,i,.,.,
Cc1ccc(N2C(=O)NC(=O)C(CCc3ccccn3)(Cc3ccc(F)cc3)C2=O)cc1 (configuration not stated),.,i,.,.,
COC(=O)C1=C(c2cc3ccccc3s2)C[C@@H]2CC[C@H]1N2C(=O)NC1CCCCC1,.,i,.,.,
CCOc1cc(C2C(C#N)=C(N)Oc3c2c(=O)oc2ccccc32)ccc1OC(=O)c1cccs1 (configuration not stated),.,i,.,.,
COc1cc2c(cc1O)CC1c3c(cc(O)c(OC)c3-2)CCN1C (configuration not stated),.,i,.,.,
Cc1cc([N+](=O)[O-])c(Cl)cc1NC(=O)C(C)C,0.97,i,.,.,
O=C1NC(=O)N(c2ccc(Cl)cc2)C(=O)/C1=C/c1coc2ccc(O)cc2c1=O,.,i,.,.,
O=C1C(=O)c2ccccc2-c2ccccc21,6.2*,i,i,i,CHO-K1 Tl ctr=-5;KCNQ1 pot spec=-15;KCNQ2 pot confirm=-2;Kir21 spec=-29;KCNQ2 W236L pot=3.4%*
O=P(Nc1ccccc1)(Oc1ccccc1)Oc1ccccc1,0.72,i,.,.,
Oc1ccc(C(=C(Cl)Cl)c2ccc(O)cc2)cc1,11*,i,38%*,i,CHO-K1 Tl ctr=47*;KCNQ1 pot spec=-7;KCNQ2 pot confirm=0.8*;Kir21 spec=-100;KCNQ2 W236L pot=i
Cc1ccc(-c2cc(-c3ccc(C)cc3)[n+](-c3ccc(C(=O)O)cc3)c(-c3ccc(C)cc3)c2)cc1,0.83,i,.,.,
CCN(CC)CC(O)c1ccc(C2CCCC2)cc1 (configuration not stated),0.37,i,.,.,
CCCCCSc1cc(OC)c(CCN)cc1OC,.,i,46%*,i,
CCN(CC)P(=O)(NC(=O)C(Cl)(Cl)Cl)N(CC)CC.[Cl-].[Cl-].[Cl-].[Nd+3],0.25,i,.,.,
CCOc1ccc(-c2cc(C)[n+](CCN3CCOCC3)c(-c3ccc(OCC)cc3)c2)cc1,.,i,.,.,
COc1ccc(-n2nc(C(=O)NCC(=O)N3CCC4(CC3)OCCO4)c3ccccc3c2=O)cc1OC,0.29,i,.,.,
C=CCn1c(O)c(C=NCCN2CCOCC2)c(=O)[nH]c1=S,.,i,.,.,
CCCCn1c(=O)c(C(=O)NCCc2ccccc2)c(O)c2ccccc21,.,i,.,.,
CNc1cc(Cl)c2nonc2c1[N+](=O)[O-],-9.5,-9.5*,i,54%*,
CC1=C2[C@@H]3OC(=O)[C@H](C)C3CC[C@@]2(C)C=CC1=O (some centres not stated),0.34,i,.,.,
CSc1ccc(CN2CCN(C(=O)Cc3ccccc3)CC2)cc1,0.4,i,.,.,
CCCOC(=O)c1ccc(-[n+]2c(-c3ccccc3)cc(-c3ccccc3)cc2-c2ccccc2)cc1,-6.9,-6.9*,36%*,i,
C[C@@]12N[C@@H](Cc3ccccc31)c1ccccc12,.,i,.,.,
CC(C)OP(=O)(OC(C)C)C(NCc1ccccc1)c1ccccc1 (configuration not stated),.,i,.,.,
SMILES,KCNQ2 pot,KCNQ2 inh,Kir21 confirm,HEK293 Tl flux,others
C[C@H](N)CN1CCc2ccc(Br)cc21,0.14,i,.,.,
CC1(C)C[C@H]2C=C(C=O)[C@]3(C=O)C[C@]3(C)[C@H]2C1,-6,-6*,42%*,71%*,
Cc1ccc(C(=O)N[C@@H](C)CN2C3=NC[C@@H](Cc4ccccc4)N3C[C@H]2Cc2ccc(O)cc2)cc1Br,.,i,49%*,i,
COC(=O)C1=C(c2ccc(S(C)(=O)=O)cc2)C[C@@H]2CC[C@H]1N2C(=O)NC1CCCCC1,0.76,i,.,.,
Cc1cc(C)n(CCOC(=O)C2C(C=C(Cl)Cl)C2(C)C)n1 (configuration not stated),.,i,43%*,i,
CNCC(O)c1cc(OCc2ccccc2)c(OCc2ccccc2)cc1F (configuration not stated),.,i,40%*,72%*,
COc1cc(/C=C2/C(=O)NC(=O)N(c3ccccc3)C2=O)ccc1O,0.42,i,.,.,
Cc1ccc(C[n+]2c(-c3ccc(C)cc3)cc(-c3ccc(C)cc3)cc2-c2ccc(C)cc2)cc1,.,i,12%*,i,
[O-]c1ccccc1-[n+]1c(-c2ccccc2)cc(-c2ccccc2)cc1-c1ccccc1,.,i,25%*,i,
Clc1ccc(CO/N=C(\Cn2ccnc2)c2ccc(Cl)cc2Cl)c(Cl)c1,-6,-6*,.,.,
CC1(C)C(c2ccccc2)=NC(c2cccnc2)N1O (configuration not stated),0.98,i,.,.,
Cc1nc2ccccc2c(=O)n1-c1cccc([N+](=O)[O-])c1,1.6,i,.,.,
CC(C)(C)n1c(O)c(C=Nc2ccc3c(c2)CCC3)c(=O)[nH]c1=O,0.05,i,.,.,
CNCC(O)c1cccc(OC(=O)c2ccccc2C)c1 (configuration not stated),0.15,i,.,.,
COc1ccc(C(=O)O/N=C(/C(N)=O)P(=O)(OC(C)C)OC(C)C)cc1,6.4*,i,i,i,CHO-K1 Tl ctr=-7;KCNQ1 pot spec=4.2*;KCNQ2 pot confirm=27*;Kir21 spec=-51;KCNQ2 W236L pot=i
Cc1ccccc1-[n+]1c(-c2ccccc2)cc(-c2ccccc2)cc1-c1ccccc1,-8.3,-8.3*,16%*,57%*,
CCCC(C)C(=O)NC1CCSC1=O (configuration not stated),.,i,.,.,
Cc1c2cnn(CC(=O)N3CCC4(CC3)OCCO4)c(=O)c2c(C)n1Cc1ccccc1,.,i,.,.,
CSc1ccc(CNC(C)C(O)c2ccccc2)cc1 (configuration not stated),.,i,.,.,
COc1ccc(-c2nn(CCC#N)cc2C(=O)Nc2ccccc2)cc1OC,0.44,i,.,.,
CC1(C)CN=C(NCc2ccccc2Cl)S1,.,i,.,.,
CCOc1ccc(Cl)cc1CNCCc1ccc(F)cc1,.,i,24%*,i,
COc1ccc(CCNCc2c(OC)ccc3ccccc23)cc1,.,i,28%*,i,

# From PubChem BioAssay
